Counter-ions that a name gives are not always drawn. Values without a mark were called inactive.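 Rule for the calls: active = log2 fold change beyond 2 SD from the library mean after excluding viability outliers; inactive = within 2 SD.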
Each compound was assayed against PARP1 L713F-nLuc biosensor (HCT116) (UniProt P09874) (assay: PARP1 L713F-nLuc/akaLuc ratio relative to DMSO control (biosensor stabilization) (fold change); higher = more PARP1 biosensor stabilization (target engagement / stabilizer), active = hit call of the paper). Conditions: stock concentration (mM; final µM = stock mM x 1): 10; 24 h.
Chain of PARP1 L713F-nLuc biosensor (HCT116) (P09874 whole entry L713F, looked up): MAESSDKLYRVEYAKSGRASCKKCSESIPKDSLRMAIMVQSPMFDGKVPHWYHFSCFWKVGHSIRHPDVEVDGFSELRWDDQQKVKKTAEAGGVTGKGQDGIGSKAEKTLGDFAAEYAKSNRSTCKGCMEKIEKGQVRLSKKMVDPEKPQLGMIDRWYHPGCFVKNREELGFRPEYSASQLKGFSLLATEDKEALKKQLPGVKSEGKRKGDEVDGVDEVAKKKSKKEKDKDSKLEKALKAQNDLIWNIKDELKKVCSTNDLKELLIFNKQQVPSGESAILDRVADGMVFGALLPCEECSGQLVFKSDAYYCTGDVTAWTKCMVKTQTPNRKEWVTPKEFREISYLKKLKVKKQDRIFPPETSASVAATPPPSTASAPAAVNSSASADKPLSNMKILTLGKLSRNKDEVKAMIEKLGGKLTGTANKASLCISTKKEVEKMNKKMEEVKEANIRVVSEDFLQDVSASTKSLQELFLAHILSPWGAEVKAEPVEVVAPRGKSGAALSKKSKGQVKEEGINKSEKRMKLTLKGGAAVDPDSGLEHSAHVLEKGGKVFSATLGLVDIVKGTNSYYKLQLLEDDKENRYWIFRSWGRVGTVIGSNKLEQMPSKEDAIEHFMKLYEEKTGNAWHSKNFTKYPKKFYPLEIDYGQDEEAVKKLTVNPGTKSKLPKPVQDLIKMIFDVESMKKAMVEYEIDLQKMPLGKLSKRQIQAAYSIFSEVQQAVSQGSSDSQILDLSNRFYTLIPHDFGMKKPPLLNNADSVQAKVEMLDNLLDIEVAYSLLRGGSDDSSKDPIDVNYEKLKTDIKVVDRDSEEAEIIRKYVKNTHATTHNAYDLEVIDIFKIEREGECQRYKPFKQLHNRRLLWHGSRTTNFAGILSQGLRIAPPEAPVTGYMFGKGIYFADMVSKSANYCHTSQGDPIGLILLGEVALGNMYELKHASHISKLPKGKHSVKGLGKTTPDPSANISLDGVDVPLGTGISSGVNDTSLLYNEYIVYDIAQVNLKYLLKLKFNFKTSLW

Compound	PARP1 L713F-nLuc/akaLuc ratio
C[C@@H]1CC[C@@]2(OC1)O[C@H]1C[C@H]3[C@@H]4CC=C5C[C@@H](O[C@@H]6O[C@H](CO)[C@@H](O[C@@H]7O[C@@H](C)[C@H](O[C@@H]8O[C@@H](C)[C@H](O)[C@@H](O)[C@H]8O)[C@@H](O)[C@H]7O)[C@H](O)[C@H]6O[C@@H]6O[C@@H](C)[C@H](O)[C@@H](O)[C@H]6O)CC[C@]5(C)[C@H]4CC[C@]3(C)[C@@]1(O)[C@@H]2C [Paris saponin VII]	1.01
COc1cc(OC2CCN(C)CC2)ccc1Nc1ncc2c(n1)n(C1CCCC1)c(=O)n2C	1.18
CCCCNC(=N)NC(=N)N [Buformin (hydrochloride)]	0.782
COc1cc2ncnc(Nc3ccc(NC(=O)c4ccccc4)cc3)c2cc1OC [Aurora kinase inhibitor-2]	1.35
NC(=O)c1cccc2[nH]c(-c3ccc(C4CCCN4)cc3F)nc12 (stereo not drawn)	4.24 (active)
CC1(N)CCN(c2cnc(-c3cccc(Cl)c3Cl)c(N)n2)CC1 [SHP099 dihydrochloride]	0.78
CCN(C(=O)c1cc(F)ccc1Oc1cncnc1N1CC2(CCN(C[C@H]3CC[C@H](NS(=O)(=O)CC)CC3)CC2)C1)C(C)C	0.797
Cc1ccc2[nH]c3c(c2c1)CCCC3C(N)=O (stereo not drawn)	1.25

— the supplement of paper PMC11624193, “Coupling cellular drug-target engagement to downstream pharmacology with CeTEAM” (Nature Communications, 2024)
